Some test systems named below: HCT-15 colon; HT29 colon; SNB-75 CNS; SNB-19 CNS; U251 CNS; PC-3 prostate; SK-MEL-5 melanoma; UACC-62 melanoma; SK-MEL-28 melanoma; SK-MEL-2 melanoma; EKVX NSCLC; SN12C renal; UO-31 renal; TK-10 renal; ACHN renal; CAKI-1 renal; A498 renal; MOLT-4 leukemia; CCRF-CEM leukemia; LOX IMVI melanoma.
Holding throughout (test): NCI-60 one-dose screen, 48 h (100 = growth as untreated, 0 = no growth, -100 = all killed)
Holding throughout (settings): 10 µM unless noted

Values joined by “and” are separate entries in the source; they are usually repeats but may differ in a detail not shown here. Identical values can stand only once. This is part of a sample that, as a whole, favours compounds with a hit. Of some 83,000 tested, about 20% had one in any assay.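 96-well plates, one dose, 48 hours. Percent growth reported; active if below 10.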 Active and inactive are the calls of the source.

For `CC(=O)Nc1c(I)c(NC(C)=O)c(I)c(C(=O)O)c1I`, the growth in the assay with HCT-15 colon is 98.5% (inactive) and 131% (inactive); with HT29 colon, 108% (inactive) and 118% (inactive); in the assay with SNB-75 CNS, 82% (inactive) and 124% (inactive); in the assay on SNB-19 CNS, 107% (inactive); with U251 CNS it was 102% (inactive) and 106% (inactive); in the assay with PC-3 prostate it was 88.2% (inactive) and 101% (inactive). Moreover, the growth with SK-MEL-5 melanoma is 103% (inactive) and 105% (inactive); in the assay on UACC-62 melanoma, 105% (inactive) and 119% (inactive); with SK-MEL-28 melanoma, 115% (inactive) and 108% (inactive); in the assay on SK-MEL-2 melanoma, 111% (inactive) and 93.8% (inactive); in the assay with EKVX NSCLC, 102% (inactive) and 90.6% (inactive); in the assay on SN12C renal it was 102% (inactive) and 106% (inactive). The growth in the assay with UO-31 renal is 76.3% (inactive) and 88.3% (inactive); in the assay on TK-10 renal, 120% (inactive) and 101% (inactive); in the assay with ACHN renal, 96.9% (inactive) and 112% (inactive); in the assay with CAKI-1 renal, 89.8% (inactive) and 91.3% (inactive); in the assay with A498 renal it was 107% (inactive) and 123% (inactive); in the assay with MOLT-4 leukemia it was 96.9% (inactive) and 90.1% (inactive).
As for `O=C1c2cccc3cccc(c23)C(=O)N1N1C(=O)c2cccc3c(N4CCNCC4)ccc(c23)C1=O`, the growth was 50.6% (inactive) with HCT-15 colon; 87.3% (inactive) in the assay on HT29 colon; 92.2% (inactive) with SNB-75 CNS; 88.5% (inactive) in the assay on SNB-19 CNS; 86.3% (inactive) in the assay with U251 CNS; 85.1% (inactive) in the assay on PC-3 prostate. For the same molecule, the growth in the assay with SK-MEL-5 melanoma is 92.8% (inactive); with UACC-62 melanoma, 95.7% (inactive); in the assay with SK-MEL-28 melanoma, 109% (inactive); with SK-MEL-2 melanoma, 101% (inactive); in the assay with EKVX NSCLC, 97.9% (inactive); in the assay on SN12C renal, 89.8% (inactive). Also, the growth was 71.6% (inactive) in the assay on UO-31 renal; 113% (inactive) with TK-10 renal; 87.8% (inactive) in the assay on ACHN renal; 92.4% (inactive) with CAKI-1 renal; 75.1% (inactive) in the assay with A498 renal; 19.5% (inactive) with CCRF-CEM leukemia. In the assay on MOLT-4 leukemia, the growth is 61.5% (inactive).
Turning to `CC(C)(C)c1cc(NC(=O)Nc2ccc(-c3cn4c(n3)sc3cc(OCCN5CCOCC5)ccc34)cc2)no1`, the growth in the assay on HCT-15 colon was 23.8% (inactive) and 51.5% (inactive); in the assay on HT29 colon, -41.7% (active) and -1.96% (active); with SNB-75 CNS, 45.4% (inactive) and -7.53% (active); in the assay with SNB-19 CNS, 37.4% (inactive) and 11.4% (inactive); with U251 CNS, -3.4% (active) and 0.378% (active); in the assay with PC-3 prostate, 22.8% (inactive) and 15.2% (inactive). In addition, the growth in the assay with SK-MEL-5 melanoma was 13.5% (inactive) and 9.61% (active); with UACC-62 melanoma, -53.4% (active) and 5.34% (active); in the assay on SK-MEL-28 melanoma, 42.9% (inactive) and 33.8% (inactive); with SK-MEL-2 melanoma it was 10.8% (inactive); with EKVX NSCLC, 47.6% (inactive) and 68.4% (inactive); in the assay on SN12C renal it was 15.6% (inactive) and 19.3% (inactive). Besides, the growth with UO-31 renal was 10.7% (inactive) and 28.2% (inactive); in the assay with TK-10 renal, 24.2% (inactive) and 45% (inactive); with ACHN renal, 12.4% (inactive) and 26.7% (inactive); in the assay on CAKI-1 renal, 30.4% (inactive) and 13.4% (inactive); with A498 renal, 8.16% (active) and 37.7% (inactive); in the assay with CCRF-CEM leukemia, 18.7% (inactive) and 20% (inactive). In addition, in the assay on MOLT-4 leukemia, the growth is 1.69% (active) and 40% (inactive).
With `Cc1oc2c(Cc3ccc(NC(=O)c4ccc(Cl)cc4)cc3)ncnc2c1C(=O)NO`, the growth in the assay with HCT-15 colon was 103% (inactive); in the assay with HT29 colon, 89.6% (inactive); in the assay with SNB-75 CNS, 106% (inactive); in the assay on SNB-19 CNS it was 105% (inactive); in the assay on U251 CNS, 104% (inactive); in the assay on PC-3 prostate it was 97.7% (inactive). Also, the growth is 86.1% (inactive) with SK-MEL-5 melanoma; 89.9% (inactive) in the assay with UACC-62 melanoma; 102% (inactive) in the assay with LOX IMVI melanoma; 88.3% (inactive) in the assay with SK-MEL-2 melanoma; 102% (inactive) with EKVX NSCLC; 103% (inactive) in the assay with SN12C renal. Besides, the growth in the assay on UO-31 renal is 85.4% (inactive); in the assay with TK-10 renal, 95.6% (inactive); in the assay on ACHN renal it was 106% (inactive); in the assay on CAKI-1 renal, 98.9% (inactive); in the assay with A498 renal it was 85.2% (inactive); with CCRF-CEM leukemia it was 90.9% (inactive). For the same molecule, the growth in the assay on MOLT-4 leukemia is 82.5% (inactive).
Consider `C/C(=C(\c1ccc(OCCN2CCOCC2)cc1)c1ccc(OC(=O)C2CCCCC2)cc1)c1ccc(Cl)cc1`, for which the growth with HCT-15 colon is 97.7% (inactive); in the assay with HT29 colon, 76.3% (inactive); in the assay on SNB-75 CNS, 109% (inactive); in the assay with SNB-19 CNS, 100% (inactive); with U251 CNS, 99.5% (inactive); in the assay with PC-3 prostate it was 68.2% (inactive). Besides, the growth in the assay with SK-MEL-5 melanoma is 91.6% (inactive); in the assay on UACC-62 melanoma, 87.9% (inactive); in the assay with SK-MEL-28 melanoma it was 99.1% (inactive); in the assay on SK-MEL-2 melanoma, 92.6% (inactive); with EKVX NSCLC, 94.1% (inactive); in the assay on SN12C renal it was 94.7% (inactive). For the same molecule, the growth in the assay with UO-31 renal is 81.8% (inactive); in the assay with TK-10 renal, 96.4% (inactive); in the assay with ACHN renal, 104% (inactive); in the assay on CAKI-1 renal, 77.9% (inactive); in the assay on A498 renal, 92.6% (inactive); in the assay on CCRF-CEM leukemia it was -24.6% (active). Also, in the assay on MOLT-4 leukemia, the growth is 91.1% (inactive).
With `O=C(Nc1ccc(F)cc1)c1cc2cc(Nc3nc(-c4ccccc4)nc4ccccc34)ccc2oc1=O`, the growth with HCT-15 colon is 112% (inactive); in the assay with HT29 colon, 98.4% (inactive); with SNB-75 CNS, 102% (inactive); in the assay on SNB-19 CNS, 109% (inactive); in the assay on U251 CNS, 97.4% (inactive); in the assay with PC-3 prostate it was 99.4% (inactive). The growth was 105% (inactive) in the assay with SK-MEL-5 melanoma; 102% (inactive) in the assay with UACC-62 melanoma; 93.5% (inactive) in the assay on LOX IMVI melanoma; 104% (inactive) in the assay on SK-MEL-2 melanoma; 108% (inactive) in the assay on EKVX NSCLC; 104% (inactive) in the assay on SN12C renal. Further, the growth was 83.4% (inactive) in the assay on UO-31 renal; 97.3% (inactive) with TK-10 renal; 105% (inactive) in the assay on ACHN renal; 101% (inactive) in the assay with CAKI-1 renal; 102% (inactive) in the assay with A498 renal; 106% (inactive) with CCRF-CEM leukemia. In addition, the growth with MOLT-4 leukemia is 92.9% (inactive).
Consider `Cn1cc(-c2nonc2-c2cn(C)c3ccc(Br)cc23)c2ccccc21`, for which the growth in the assay on HCT-15 colon was 26.1% (inactive); with HT29 colon, 9.17% (active); with SNB-75 CNS it was -0.37% (active); in the assay on SNB-19 CNS it was 27.6% (inactive); with U251 CNS, 23.3% (inactive); in the assay on PC-3 prostate, 32% (inactive). Moreover, the growth is 37.2% (inactive) in the assay on SK-MEL-5 melanoma; 21.8% (inactive) with UACC-62 melanoma; 55.9% (inactive) with SK-MEL-28 melanoma; 33.5% (inactive) with SK-MEL-2 melanoma; 48.6% (inactive) in the assay on EKVX NSCLC; 37.1% (inactive) in the assay with SN12C renal. Moreover, the growth was 32.3% (inactive) in the assay with UO-31 renal; 60.7% (inactive) in the assay with TK-10 renal; 33.5% (inactive) in the assay on ACHN renal; -5.37% (active) in the assay on A498 renal; 15.5% (inactive) in the assay with CCRF-CEM leukemia; 27.2% (inactive) in the assay with MOLT-4 leukemia.

Source of the values: PubChem BioAssay (NCI).
